Where “and” joins values, the source holds several entries; their conditions need not be identical. Identical values can stand only once. Inconclusive results are not listed. Calls of active or inactive are those of the source.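 Rule for the calls, unless noted: active = normalized viability below 100% at a tested concentration; inactive = the rest.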
Assays:
[1] = Wnt pathway potentiators raising nuclear beta-catenin – imaging, WNT3A-conditioned medium, mouse C2C12, NPC library, primary screen (AID 1117326; in the data active = nuclear beta-catenin stimulation mostly above about 4.2%, no sharp cut-off; inactive = mostly below about 10%); conditions: stronger effect = higher value
[2] = stimulators of insulin release from INS-1E, primary screen, cell-based, 5 mM glucose, NPC library (AID 1117329;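 active = compound raises insulin release from rat beta cells at 5 mM glucose, no numeric limit stated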); conditions: rat INS-1E insulin secretion, at 10 µM, stronger effect = higher value
[3] = growth inhibition of GSK3B-pretreated HCT116 cells – cell-based, CellTiter-Glo, 0.2 to 20 µM (AID 1117336;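 active = compounds lowering colon cancer cell viability after pretreatment blocking the GSK3B kinase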); conditions: HCT116 viability after GSK3B inhibitor, at 20 µM, stronger effect = higher value
[4] = inhibition of endothelial tube formation, primary screen, imaging, VEGF stimulated, CD31 staining, tube area, NPC library (AID 1117340;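 active = compound that reduces growth-factor-driven endothelial tube area in a mixed cell culture, no cutoff stated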); conditions: VEGF-stimulated ADSC/ECFC co-culture, at 10 µM, stronger effect = higher value
[5] = GLP1 release stimulators, primary, NCI-H716, NPC library (AID 1117341;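 active = compound raises GLP1 secretion from the human gut endocrine cells, with no numeric limit stated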); conditions: NCI-H716 cells, at 10 µM, stronger effect = higher value
[6] = HCT116 colon cancer cell growth inhibition, primary screen, CellTiter-Glo luminescence, NPC library (AID 1117342;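 active = compounds that lower survival of HCT116 colon cancer cells in the luminescence readout, no numeric limit stated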); conditions: at 20 µM (top of the series)
[7] = reduced SW480 viability measured with CellTiter-Glo, NPC library, primary (AID 1117343;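 active = compounds that lower viability of the colon cancer cells in the luminescence readout, with no numeric limit stated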); conditions: CellTiter-Glo luminescence; at 20 µM (top of the series) unless noted
[8] = NPC library primary testing for decreased DLD-1 cell viability via CellTiter-Glo (AID 1117346;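 active = compounds that lower survival of DLD-1 colon cancer cells in the luminescence readout, no cutoff given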); conditions: DLD-1 viability, CellTiter-Glo luminescence; at 20 µM (top of the series)
[9] = viability loss in pontine glioma line – cell-based, JHH-DIPG-1, MIPE4.0, CellTiter-Glo, qHTS, dose response (AID 1347062; cut-off not given, nearly all actives have AC50 up to about 27 µM;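 for AC50: cells exposed to compound for two days before readout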); conditions: JHH-DIPG-1 viability, CellTiter-Glo ATP luminescence
[10] = viability loss in pontine glioma line – cell-based, SU-DIPG-IV, MIPE4.0, CellTiter-Glo, qHTS, dose response (AID 1347063; cut-off not given, nearly all actives have AC50 up to about 30 µM;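 note: compound exposure lasted 48 hours before the viability readout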); conditions: CellTiter-Glo ATP luminescence
[11] = growth inhibition of DIPG cells – cell-based, MIPE4.0 library, CellTiter-Glo luminescence, qHTS (AID 1347066; cut-off not given, nearly all actives have AC50 up to about 30 µM;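 note: cells exposed to compound for 48 hours before readout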); conditions: SU-DIPG-VI viability, CellTiter-Glo ATP luminescence
[12] = viability loss in pontine glioma line – cell-based, SU-DIPG-XXV, MIPE5.0, CellTiter-Glo, qHTS, dose response (AID 1347065; cut-off not given, nearly all actives have AC50 up to about 26 µM;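 note: cells exposed to compound for 48 hours before ATP readout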); conditions: CellTiter-Glo ATP luminescence
[13] = JHH-DIPG-1 glioma cell viability, MIPE5.0 library, CellTiter-Glo luminescence, qHTS (AID 1347067; cut-off not given, nearly all actives have AC50 up to about 26 µM;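 note: cells exposed to compound for 48 hours before readout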); conditions: JHH-DIPG-1 glioma viability, CellTiter-Glo ATP luminescence
[14] = growth inhibition of DIPG cells – cell-based, MIPE5.0 library, qHTS (AID 1347068; cut-off not given, nearly all actives have IC50 up to about 30 µM;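 for IC50: cells exposed to compound for 48 hours before viability readout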); conditions: SU-DIPG-XXV viability
[15] = viability loss with induced miR-34 in A549 – imaging, A549 dox-inducible miR-34, nuclei and caspase counts, primary screen (AID 1347080;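 active = compounds whose cell count with miR-34 switched on is under 0.7 times the count with it off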); conditions: A549 miR-34 inducible, Hoechst nuclei count, 48 h
[16] = MELAS cybrid and Rieske KO viability enhancers – cell-based, MELAS cybrids, Rieske KO mouse fibroblasts, CellTiter-Glo, primary screen (AID 1508586;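 active = mean z-score across replicates of 1.96 or higher in either the MELAS or the Rieske mutant cell line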;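 note: z relative to plate mean and SD of compound and empty wells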); conditions: low glucose
[17] = galactose survival enhancers in mitochondrial complex I cybrids – cell-based, galactose medium, ATP luminescence, primary screen (AID 1645843;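 active = z-score of at least 1.8 in each of two replicates, scored against plate mean and spread of sample wells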;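 note: positive z means more ATP and so rescue of galactose-driven cybrid death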); conditions: complex I mutant cybrid cells, 72 h, stronger effect = higher value
[18] = drug combination growth inhibition, ovarian cancer – cell-based, oncology-focused library, rucaparib conditional, profiling panel (AID 1508598); conditions: patient-derived ovarian cancer cells, CellTiter-Glo viability, 144 h, stronger effect = lower value
[19] = stronger effect = lower value, cell number ratio, induced over uninduced
[20] = measured here: relative caspase fold change +Dox/-Dox
[21] = measured here: total cells with miR-34 induction, stronger effect = lower value
[22] = measured here: total cells without miR-34 induction
[23] = MELAS cybrid survival, CellTiter-Glo 48 h, stronger effect = higher value
[24] = Rieske KO mouse fibroblast survival, CellTiter-Glo 72 h

Cc1cc(=O)c2c(O)c3c(O)cc(=O)c4c3c3c(cc(O)c1c23)C(C)(C)C=4O
active: nuclear beta-catenin stimulation ([1]; at 10 µM) 46.6% | viability decrease [3] 117% | tube area decrease [4] 54.9% | inhibition of viability [6] 124% | viability decrease (inhibition) [7] 158% | viability decrease (inhibition) [8] 101% | AC50 [9] 0.743 µM | AC50 [10] 0.469 µM | AC50 [11] 0.105 µM
68.1%: nuclear beta-catenin stimulation ([1]; stimulation, at 2 µM)
inactive: insulin secretion stimulation [2] 0.4% | GLP1 secretion stimulation [5] 8%

CC1(C)CCC(C)(C)c2cc(NC(=O)c3ccc(C(=O)O)cc3)ccc21
8.5%: nuclear beta-catenin stimulation ([1]; stimulation, at 2 µM)
0.365: fold change [15, 20]
-0.199: z-score [16, 24]
inactive: nuclear beta-catenin stimulation ([1]; at 10 µM) 8% | insulin secretion stimulation [2] -0.4% | tube area decrease [4] 5.5% | GLP1 secretion stimulation [5] 4% | viability decrease (inhibition) [7] 47.9% | viability decrease (inhibition) [8] 43.1% | outcome [9] | outcome [12] | outcome [11] | outcome [13] | outcome [14] | fold change [15, 19] 0.901 | z-score [16, 23] 0.242
active: viability decrease [3] 77.6% | inhibition of viability [6] 69.7%
9110: cell count [15, 22]
8210: cell count [15, 21]

CCCCc1oc2ccc(NS(C)(=O)=O)cc2c1C(=O)c1ccc(OCCCN(CCCC)CCCC)cc1
2%: nuclear beta-catenin stimulation ([1]; stimulation, at 2 µM)
0.545 and 1.08: fold change [15, 20]
1.98 and -1.01: z-score [16, 24]
-1.62 and -0.663 (inactive): z-score [16, 23]
1290 and 3970: cell count [15, 22]
inactive: nuclear beta-catenin stimulation ([1]; at 10 µM) -3.1% | insulin secretion stimulation [2] 2.1% | GLP1 secretion stimulation [5] -5.9% | fold change [15, 19] 1.3 and 0.866 | z-score [17] -2.66
active: viability decrease [3] 99.1% | tube area decrease [4] 109% | inhibition of viability [6] 99.3% | viability decrease (inhibition) [7] 102% | viability decrease (inhibition) [8] 101% | AC50 [10] 7.43 µM | AC50 [11] 13.2 µM | AC50 [13] 10.5 µM | IC50 [14] 10.5 µM
1680 and 3440: cell count [15, 21]

CNC(=O)c1ccccc1Sc1ccc2c(/C=C/c3ccccn3)n[nH]c2c1
active: tube area decrease [4] 106% | viability decrease (inhibition) [7] 59.2% | viability decrease (inhibition) [8] 56.9% | AC50 [12] 1.18 µM | AC50 [13] 5.25 µM | IC50 [14] 3.72 µM | viability ([18]; at 0.000305 µM, OCI-P5x cells, without rucaparib) 95.9% | viability ([18]; at 0.00122 µM, OCI-P5x cells, without rucaparib) 93.6% | viability ([18]; at 0.00488 µM, OCI-P5x cells, without rucaparib) 98% | viability ([18]; at 0.0195 µM, OCI-P5x cells, without rucaparib) 94.2% | viability ([18]; at 0.0781 µM, OCI-C5x cells, without rucaparib) 98.3% | viability ([18]; at 0.0781 µM, OCI-P5x cells, without rucaparib) 96.6% | viability ([18]; at 0.313 µM, OCI-C5x cells, without rucaparib) 97.7% | viability ([18]; at 0.313 µM, OCI-P5x cells, without rucaparib) 87.8% | viability ([18]; at 1.25 µM, OCI-P5x cells, with rucaparib 20 µM, 100% = cells with rucaparib alone) 95.4% | viability ([18]; at 1.25 µM, OCI-P5x cells, without rucaparib) 85.8% | viability ([18]; at 5 µM, OCI-C5x cells, without rucaparib) 93.2% | viability ([18]; at 5 µM, OCI-P5x cells, without rucaparib) 83%
7.2%: nuclear beta-catenin stimulation ([1]; stimulation, at 2 µM)
inactive: nuclear beta-catenin stimulation ([1]; at 10 µM) 4.6% | insulin secretion stimulation [2] 4.65% | viability decrease [3] 21% | GLP1 secretion stimulation [5] 1% | inhibition of viability [6] 45.5% | viability ([18]; at 0.000305 µM, OCI-C5x cells, with rucaparib 10 µM, 100% = cells with rucaparib alone) 107% | viability ([18]; at 0.000305 µM, OCI-C5x cells, without rucaparib) 114% | viability ([18]; at 0.000305 µM, OCI-P5x cells, with rucaparib 20 µM, 100% = cells with rucaparib alone) 106% | viability ([18]; at 0.00122 µM, OCI-C5x cells, with rucaparib 10 µM, 100% = cells with rucaparib alone) 116% | viability ([18]; at 0.00122 µM, OCI-C5x cells, without rucaparib) 110% | viability ([18]; at 0.00122 µM, OCI-P5x cells, with rucaparib 20 µM, 100% = cells with rucaparib alone) 112% | viability ([18]; at 0.00488 µM, OCI-C5x cells, with rucaparib 10 µM, 100% = cells with rucaparib alone) 109% | viability ([18]; at 0.00488 µM, OCI-C5x cells, without rucaparib) 110% | viability ([18]; at 0.00488 µM, OCI-P5x cells, with rucaparib 20 µM, 100% = cells with rucaparib alone) 106% | viability ([18]; at 0.0195 µM, OCI-C5x cells, with rucaparib 10 µM, 100% = cells with rucaparib alone) 114% | viability ([18]; at 0.0195 µM, OCI-C5x cells, without rucaparib) 103% | viability ([18]; at 0.0195 µM, OCI-P5x cells, with rucaparib 20 µM, 100% = cells with rucaparib alone) 108% | viability ([18]; at 0.0781 µM, OCI-C5x cells, with rucaparib 10 µM, 100% = cells with rucaparib alone) 118% | viability ([18]; at 0.0781 µM, OCI-P5x cells, with rucaparib 20 µM, 100% = cells with rucaparib alone) 126% | viability ([18]; at 0.313 µM, OCI-C5x cells, with rucaparib 10 µM, 100% = cells with rucaparib alone) 110% | viability ([18]; at 0.313 µM, OCI-P5x cells, with rucaparib 20 µM, 100% = cells with rucaparib alone) 101% | viability ([18]; at 1.25 µM, OCI-C5x cells, with rucaparib 10 µM, 100% = cells with rucaparib alone) 112% | viability ([18]; at 1.25 µM, OCI-C5x cells, without rucaparib) 105% | viability ([18]; at 5 µM, OCI-C5x cells, with rucaparib 10 µM, 100% = cells with rucaparib alone) 110% | viability ([18]; at 5 µM, OCI-P5x cells, with rucaparib 20 µM, 100% = cells with rucaparib alone) 107%

Source: PubChem BioAssay
